# Laboratory results as given in article PMC7862700, “An all-to-all approach to the identification of sequence-specific readers for epigenetic DNA modifications on cytosine”.
# Experiments:
# Test in all cases: DAPPL (digital affinity profiling via proximity ligation, sequencing); 10 mM Tris-HCl pH 7.5, 50 mM NaCl, 1 mM DTT, 4% glycerol, room temperature, 30 min; GST-TFs on glutathione beads, 16-mer random dsDNA library, 0.1% formaldehyde crosslink after washing; high values mean tight binding
# FLI1 = biological target: T1, FLI1 (Homo sapiens, UniProt Q01543 1-452); conditions: protein: recombinant; tags: N-terminal GST; dsDNA, one strand shown
# T1 sequence: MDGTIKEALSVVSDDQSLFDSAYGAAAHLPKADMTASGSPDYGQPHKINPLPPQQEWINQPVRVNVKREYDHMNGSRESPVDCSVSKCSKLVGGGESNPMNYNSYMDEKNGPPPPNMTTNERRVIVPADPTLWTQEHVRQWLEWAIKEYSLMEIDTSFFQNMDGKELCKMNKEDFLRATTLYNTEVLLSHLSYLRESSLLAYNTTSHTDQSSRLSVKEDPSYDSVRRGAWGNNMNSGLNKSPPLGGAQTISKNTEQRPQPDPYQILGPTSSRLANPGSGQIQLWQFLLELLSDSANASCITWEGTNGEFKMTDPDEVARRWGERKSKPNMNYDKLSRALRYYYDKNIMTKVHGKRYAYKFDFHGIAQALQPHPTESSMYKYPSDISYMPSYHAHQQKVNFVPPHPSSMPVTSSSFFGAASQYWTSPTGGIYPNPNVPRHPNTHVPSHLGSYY
# Outline: (§1)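 GST fusions of human transcription factors were expressed in yeast and captured with glutathione beads. Once given DNA barcodes and pooled alongside a tag-only sample, they were incubated for 30 min at room temperature with 200 nmole of a random double-stranded 16-mer DNA library in Tris/NaCl/DTT/glycerol buffer, then washed, crosslinked (0.1% formaldehyde), proximity-ligated, PCR-amplified and sequenced on an Illumina NextSeq500. The binding signal of each hexamer is its read frequency for a factor divided by its frequency for the tag-only sample.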
# ELK1 = biological target: T2, ELK1 (Homo sapiens, UniProt P19419 1-428); conditions: protein: recombinant; tags: N-terminal GST; dsDNA, one strand shown
# T2 sequence: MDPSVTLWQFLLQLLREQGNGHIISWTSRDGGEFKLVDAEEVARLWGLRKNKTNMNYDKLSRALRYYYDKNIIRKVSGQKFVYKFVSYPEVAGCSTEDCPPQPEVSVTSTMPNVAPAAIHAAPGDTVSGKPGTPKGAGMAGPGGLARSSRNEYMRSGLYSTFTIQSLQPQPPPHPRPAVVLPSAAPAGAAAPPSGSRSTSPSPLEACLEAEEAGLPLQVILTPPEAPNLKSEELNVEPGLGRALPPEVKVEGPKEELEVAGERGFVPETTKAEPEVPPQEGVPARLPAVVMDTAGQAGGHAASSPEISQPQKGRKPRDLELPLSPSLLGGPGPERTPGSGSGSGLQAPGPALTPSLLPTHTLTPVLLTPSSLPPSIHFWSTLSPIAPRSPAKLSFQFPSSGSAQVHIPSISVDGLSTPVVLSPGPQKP
# Outline: as §1
# GABPA = biological target: T3, GABPA (Homo sapiens, UniProt Q06546 1-454); conditions: protein: recombinant; tags: N-terminal GST; dsDNA, one strand shown
# T3 sequence: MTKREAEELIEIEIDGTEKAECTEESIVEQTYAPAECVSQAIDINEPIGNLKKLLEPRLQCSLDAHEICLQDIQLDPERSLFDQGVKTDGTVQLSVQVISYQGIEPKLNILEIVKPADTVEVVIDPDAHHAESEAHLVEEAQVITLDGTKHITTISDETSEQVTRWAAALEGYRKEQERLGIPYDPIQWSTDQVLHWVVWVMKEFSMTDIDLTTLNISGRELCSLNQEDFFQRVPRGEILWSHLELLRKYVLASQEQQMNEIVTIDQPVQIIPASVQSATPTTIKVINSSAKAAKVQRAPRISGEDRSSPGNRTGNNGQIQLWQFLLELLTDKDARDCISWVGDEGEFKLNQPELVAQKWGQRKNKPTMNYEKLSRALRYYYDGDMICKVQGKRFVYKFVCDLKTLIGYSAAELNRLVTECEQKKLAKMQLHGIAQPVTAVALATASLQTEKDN
# Outline: as §1
# ERG = biological target: T4, ERG (Homo sapiens, UniProt P11308 1-479); conditions: protein: recombinant; tags: N-terminal GST; dsDNA, one strand shown
# T4 sequence: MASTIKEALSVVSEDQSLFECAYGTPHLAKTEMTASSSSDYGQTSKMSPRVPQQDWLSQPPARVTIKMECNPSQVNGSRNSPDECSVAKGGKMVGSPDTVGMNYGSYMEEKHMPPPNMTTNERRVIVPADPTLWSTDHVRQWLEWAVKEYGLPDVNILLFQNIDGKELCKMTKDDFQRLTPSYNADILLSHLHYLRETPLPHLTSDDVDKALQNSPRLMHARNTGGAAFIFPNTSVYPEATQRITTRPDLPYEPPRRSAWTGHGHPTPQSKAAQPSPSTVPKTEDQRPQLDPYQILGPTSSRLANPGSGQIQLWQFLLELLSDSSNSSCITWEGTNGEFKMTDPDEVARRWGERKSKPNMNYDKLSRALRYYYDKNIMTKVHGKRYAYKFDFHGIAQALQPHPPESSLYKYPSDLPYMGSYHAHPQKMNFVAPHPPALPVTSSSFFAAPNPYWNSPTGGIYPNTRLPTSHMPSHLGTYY
# Outline: as §1
# ELF1 = ELF1 (Homo sapiens, UniProt P32519 1-619); conditions: protein: recombinant; tags: N-terminal GST; dsDNA, one strand shown
# Sequence of ELF1 (P32519 whole entry): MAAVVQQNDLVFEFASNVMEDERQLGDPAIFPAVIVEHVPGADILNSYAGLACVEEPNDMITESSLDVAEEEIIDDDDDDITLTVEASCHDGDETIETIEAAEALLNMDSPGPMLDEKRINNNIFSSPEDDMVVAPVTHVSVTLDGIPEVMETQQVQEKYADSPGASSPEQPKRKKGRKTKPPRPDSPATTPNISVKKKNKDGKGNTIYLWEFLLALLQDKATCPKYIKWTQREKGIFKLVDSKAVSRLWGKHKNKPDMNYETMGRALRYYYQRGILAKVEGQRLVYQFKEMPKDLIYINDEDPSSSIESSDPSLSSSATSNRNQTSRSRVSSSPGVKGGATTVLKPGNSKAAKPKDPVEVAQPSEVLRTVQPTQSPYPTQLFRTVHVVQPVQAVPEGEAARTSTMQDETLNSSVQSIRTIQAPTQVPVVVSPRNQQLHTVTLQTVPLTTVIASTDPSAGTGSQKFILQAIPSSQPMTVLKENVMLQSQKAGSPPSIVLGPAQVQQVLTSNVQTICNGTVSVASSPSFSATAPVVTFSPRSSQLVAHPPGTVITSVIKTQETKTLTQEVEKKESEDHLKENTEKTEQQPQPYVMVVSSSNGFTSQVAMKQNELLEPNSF
# Outline: as §1
# EHF = biological target: T5, EHF (Homo sapiens, UniProt Q9NZC4 1-300); conditions: protein: recombinant; tags: N-terminal GST; dsDNA, one strand shown
# T5 sequence: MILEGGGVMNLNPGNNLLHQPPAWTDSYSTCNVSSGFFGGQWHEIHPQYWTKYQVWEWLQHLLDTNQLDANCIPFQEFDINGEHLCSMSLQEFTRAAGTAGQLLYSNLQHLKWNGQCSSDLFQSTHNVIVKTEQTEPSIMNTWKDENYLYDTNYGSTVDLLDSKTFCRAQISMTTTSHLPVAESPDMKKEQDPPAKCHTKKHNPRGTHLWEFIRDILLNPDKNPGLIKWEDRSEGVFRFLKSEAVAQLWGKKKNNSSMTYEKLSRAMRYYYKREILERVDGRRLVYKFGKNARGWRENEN
# Outline: as §1
# SPI1 = SPI1 (Homo sapiens, UniProt P17947 1-270); conditions: protein: recombinant; tags: N-terminal GST; dsDNA, one strand shown
# Outline: as §1
# SPIB = SPIB (Homo sapiens, UniProt Q01892 1-262); conditions: protein: recombinant; tags: N-terminal GST; dsDNA, one strand shown
# Sequence of SPIB (Q01892 whole entry): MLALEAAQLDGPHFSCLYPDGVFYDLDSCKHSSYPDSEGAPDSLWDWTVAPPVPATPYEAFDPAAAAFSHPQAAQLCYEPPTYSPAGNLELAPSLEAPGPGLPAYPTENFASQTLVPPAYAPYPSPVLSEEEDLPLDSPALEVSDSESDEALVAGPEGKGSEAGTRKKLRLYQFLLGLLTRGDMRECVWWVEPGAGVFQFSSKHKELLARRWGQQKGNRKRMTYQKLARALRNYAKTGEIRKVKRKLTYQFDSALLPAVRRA
# Outline: as §1
# ELK3 = biological target: T6, ELK3 (Homo sapiens, UniProt P41970 1-407); conditions: protein: recombinant; tags: N-terminal GST; dsDNA, one strand shown
# T6 sequence: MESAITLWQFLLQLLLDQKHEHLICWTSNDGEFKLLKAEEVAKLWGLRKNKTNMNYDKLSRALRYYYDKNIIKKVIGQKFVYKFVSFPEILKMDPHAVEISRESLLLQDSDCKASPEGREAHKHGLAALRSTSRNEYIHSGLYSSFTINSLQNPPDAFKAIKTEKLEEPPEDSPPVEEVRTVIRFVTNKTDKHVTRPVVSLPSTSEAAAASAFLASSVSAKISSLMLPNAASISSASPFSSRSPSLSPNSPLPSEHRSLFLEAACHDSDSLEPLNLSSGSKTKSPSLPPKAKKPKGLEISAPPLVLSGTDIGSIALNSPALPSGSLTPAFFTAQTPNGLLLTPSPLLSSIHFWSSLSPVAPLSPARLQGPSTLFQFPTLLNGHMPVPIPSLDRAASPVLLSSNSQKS
# Outline: as §1
# FEV = biological target: T7, FEV (Homo sapiens, UniProt Q99581 1-238); conditions: protein: recombinant; tags: N-terminal GST; dsDNA, one strand shown
# T7 sequence: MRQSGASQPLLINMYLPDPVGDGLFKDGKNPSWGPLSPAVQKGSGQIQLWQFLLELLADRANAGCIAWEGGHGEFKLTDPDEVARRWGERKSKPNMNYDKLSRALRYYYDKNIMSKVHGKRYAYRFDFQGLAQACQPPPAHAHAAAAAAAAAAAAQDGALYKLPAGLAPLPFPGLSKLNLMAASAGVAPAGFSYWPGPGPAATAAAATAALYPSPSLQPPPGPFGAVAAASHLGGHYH
# Outline: as §1
# ETV5 = ETV5 (Homo sapiens, UniProt P41161 1-510); conditions: protein: recombinant; tags: N-terminal GST; dsDNA, one strand shown
# Sequence of ETV5 (P41161 whole entry): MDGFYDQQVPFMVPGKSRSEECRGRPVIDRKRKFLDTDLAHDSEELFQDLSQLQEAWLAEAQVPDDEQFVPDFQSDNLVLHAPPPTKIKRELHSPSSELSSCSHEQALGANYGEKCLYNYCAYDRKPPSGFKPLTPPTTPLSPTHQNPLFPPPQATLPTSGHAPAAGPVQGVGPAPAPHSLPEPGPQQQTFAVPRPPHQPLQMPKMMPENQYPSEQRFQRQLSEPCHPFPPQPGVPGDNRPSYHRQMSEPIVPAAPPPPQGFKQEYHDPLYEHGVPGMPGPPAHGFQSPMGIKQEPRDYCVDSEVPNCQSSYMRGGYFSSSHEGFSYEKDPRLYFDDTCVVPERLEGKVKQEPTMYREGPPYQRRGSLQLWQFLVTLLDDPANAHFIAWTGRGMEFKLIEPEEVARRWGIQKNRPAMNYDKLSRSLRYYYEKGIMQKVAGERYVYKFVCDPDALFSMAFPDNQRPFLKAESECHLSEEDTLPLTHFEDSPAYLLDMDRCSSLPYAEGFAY
# Outline: as §1
# HSF1 = HSF1 (Homo sapiens, UniProt Q00613 1-529); conditions: protein: recombinant; tags: N-terminal GST; chain copies: 3; dsDNA, one strand shown
# Sequence of HSF1 (Q00613 whole entry): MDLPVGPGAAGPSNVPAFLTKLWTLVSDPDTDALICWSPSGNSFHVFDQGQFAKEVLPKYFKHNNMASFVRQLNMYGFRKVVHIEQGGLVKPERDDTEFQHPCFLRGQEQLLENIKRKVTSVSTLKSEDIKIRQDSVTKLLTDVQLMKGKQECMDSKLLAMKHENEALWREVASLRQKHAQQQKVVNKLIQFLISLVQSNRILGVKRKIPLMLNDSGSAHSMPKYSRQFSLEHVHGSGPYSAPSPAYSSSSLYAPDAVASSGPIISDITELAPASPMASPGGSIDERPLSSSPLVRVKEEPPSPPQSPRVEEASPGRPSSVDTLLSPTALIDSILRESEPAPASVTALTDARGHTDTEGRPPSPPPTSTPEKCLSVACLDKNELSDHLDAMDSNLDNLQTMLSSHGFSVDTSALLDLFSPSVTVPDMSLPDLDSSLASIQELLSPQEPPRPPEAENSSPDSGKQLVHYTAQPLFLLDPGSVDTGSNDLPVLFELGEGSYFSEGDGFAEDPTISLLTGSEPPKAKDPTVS
# Outline: as §1
# SPIC = biological target: T8, SPIC (Homo sapiens, UniProt Q8N5J4 1-248); conditions: protein: recombinant; tags: N-terminal GST; dsDNA, one strand shown
# T8 sequence: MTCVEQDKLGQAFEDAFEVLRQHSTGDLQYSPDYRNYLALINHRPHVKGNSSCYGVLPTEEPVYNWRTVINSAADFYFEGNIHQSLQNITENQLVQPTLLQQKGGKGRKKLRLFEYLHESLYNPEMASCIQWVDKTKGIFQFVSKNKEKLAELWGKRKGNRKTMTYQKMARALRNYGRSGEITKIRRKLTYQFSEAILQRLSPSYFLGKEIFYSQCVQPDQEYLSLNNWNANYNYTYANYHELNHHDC
# Outline: as §1
# ELF4 = ELF4 (Homo sapiens, UniProt Q99607 1-663); conditions: protein: recombinant; tags: N-terminal GST; dsDNA, one strand shown
# Sequence of ELF4 (Q99607 whole entry): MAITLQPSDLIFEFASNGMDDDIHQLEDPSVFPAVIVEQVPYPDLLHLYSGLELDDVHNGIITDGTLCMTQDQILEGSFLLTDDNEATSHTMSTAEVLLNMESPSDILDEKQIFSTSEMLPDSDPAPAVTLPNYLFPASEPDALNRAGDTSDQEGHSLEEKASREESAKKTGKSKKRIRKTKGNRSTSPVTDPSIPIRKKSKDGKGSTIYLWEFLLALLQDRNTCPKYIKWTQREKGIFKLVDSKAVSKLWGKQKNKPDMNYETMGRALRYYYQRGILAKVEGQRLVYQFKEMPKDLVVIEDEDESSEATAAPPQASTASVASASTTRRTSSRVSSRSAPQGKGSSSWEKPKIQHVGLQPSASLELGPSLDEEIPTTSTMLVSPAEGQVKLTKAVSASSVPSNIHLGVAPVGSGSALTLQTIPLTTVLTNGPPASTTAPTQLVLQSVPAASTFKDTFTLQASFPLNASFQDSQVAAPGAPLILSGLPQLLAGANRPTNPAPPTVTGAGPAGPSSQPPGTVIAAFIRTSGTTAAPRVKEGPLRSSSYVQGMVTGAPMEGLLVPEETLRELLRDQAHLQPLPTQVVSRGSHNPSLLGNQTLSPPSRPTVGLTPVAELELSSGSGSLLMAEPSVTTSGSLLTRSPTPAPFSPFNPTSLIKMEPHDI
# Outline: as §1
# ELK4 = biological target: T9, ELK4 (Homo sapiens, UniProt P28324-2 1-405); conditions: protein: recombinant; tags: N-terminal GST; dsDNA, one strand shown
# T9 sequence: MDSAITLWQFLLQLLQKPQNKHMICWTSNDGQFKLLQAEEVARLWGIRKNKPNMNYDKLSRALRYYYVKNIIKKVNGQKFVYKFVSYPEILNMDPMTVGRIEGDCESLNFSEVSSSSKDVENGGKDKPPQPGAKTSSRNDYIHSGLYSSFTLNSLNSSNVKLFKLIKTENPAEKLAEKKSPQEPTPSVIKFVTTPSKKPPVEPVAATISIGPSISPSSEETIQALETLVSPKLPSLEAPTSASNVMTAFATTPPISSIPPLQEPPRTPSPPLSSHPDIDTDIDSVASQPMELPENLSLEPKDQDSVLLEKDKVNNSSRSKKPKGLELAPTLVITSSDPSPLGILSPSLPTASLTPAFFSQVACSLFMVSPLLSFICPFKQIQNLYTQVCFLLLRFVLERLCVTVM
# Outline: as §1
# ETV2 = biological target: T10, ETV2 (Homo sapiens, UniProt O00321 1-342); conditions: protein: recombinant; tags: N-terminal GST; dsDNA, one strand shown
# T10 sequence: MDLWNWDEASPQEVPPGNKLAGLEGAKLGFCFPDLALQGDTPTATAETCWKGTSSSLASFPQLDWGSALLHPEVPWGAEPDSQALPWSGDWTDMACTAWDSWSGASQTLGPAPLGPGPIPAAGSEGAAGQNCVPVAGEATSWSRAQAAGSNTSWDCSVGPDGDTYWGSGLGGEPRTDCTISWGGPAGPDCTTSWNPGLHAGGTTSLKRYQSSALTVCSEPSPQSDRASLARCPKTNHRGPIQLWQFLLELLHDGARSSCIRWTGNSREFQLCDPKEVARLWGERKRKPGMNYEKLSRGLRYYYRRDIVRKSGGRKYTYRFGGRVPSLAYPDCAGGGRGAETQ
# Outline: as §1
# ELF3 = biological target: T11, ELF3 (Homo sapiens, UniProt P78545 1-371); conditions: protein: recombinant; tags: N-terminal GST; dsDNA, one strand shown
# T11 sequence: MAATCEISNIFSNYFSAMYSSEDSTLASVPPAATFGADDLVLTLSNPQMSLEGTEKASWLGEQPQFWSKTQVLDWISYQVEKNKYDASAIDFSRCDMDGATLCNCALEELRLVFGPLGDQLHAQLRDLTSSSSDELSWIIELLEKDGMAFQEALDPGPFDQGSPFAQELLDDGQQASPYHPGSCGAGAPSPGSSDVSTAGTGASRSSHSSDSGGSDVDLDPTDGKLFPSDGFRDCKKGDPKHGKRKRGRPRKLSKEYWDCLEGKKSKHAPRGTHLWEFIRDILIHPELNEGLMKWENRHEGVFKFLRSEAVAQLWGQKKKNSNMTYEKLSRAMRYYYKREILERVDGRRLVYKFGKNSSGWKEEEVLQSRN
# Outline: as §1
# CRX = CRX (Homo sapiens, UniProt O43186 1-299); conditions: protein: recombinant; tags: N-terminal GST; dsDNA, one strand shown
# Sequence of CRX (O43186 whole entry): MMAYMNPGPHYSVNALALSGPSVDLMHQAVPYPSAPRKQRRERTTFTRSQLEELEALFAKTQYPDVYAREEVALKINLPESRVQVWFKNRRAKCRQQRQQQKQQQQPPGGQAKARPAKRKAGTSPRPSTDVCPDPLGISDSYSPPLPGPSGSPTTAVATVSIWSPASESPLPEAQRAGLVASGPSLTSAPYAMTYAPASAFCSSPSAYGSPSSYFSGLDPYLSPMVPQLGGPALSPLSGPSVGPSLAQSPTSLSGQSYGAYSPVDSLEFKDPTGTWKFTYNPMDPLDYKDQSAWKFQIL
# Outline: as §1
# ETV1 = ETV1 (Homo sapiens, UniProt P50549 1-477); conditions: protein: recombinant; tags: N-terminal GST; dsDNA, one strand shown
# Sequence of ETV1 (P50549 whole entry): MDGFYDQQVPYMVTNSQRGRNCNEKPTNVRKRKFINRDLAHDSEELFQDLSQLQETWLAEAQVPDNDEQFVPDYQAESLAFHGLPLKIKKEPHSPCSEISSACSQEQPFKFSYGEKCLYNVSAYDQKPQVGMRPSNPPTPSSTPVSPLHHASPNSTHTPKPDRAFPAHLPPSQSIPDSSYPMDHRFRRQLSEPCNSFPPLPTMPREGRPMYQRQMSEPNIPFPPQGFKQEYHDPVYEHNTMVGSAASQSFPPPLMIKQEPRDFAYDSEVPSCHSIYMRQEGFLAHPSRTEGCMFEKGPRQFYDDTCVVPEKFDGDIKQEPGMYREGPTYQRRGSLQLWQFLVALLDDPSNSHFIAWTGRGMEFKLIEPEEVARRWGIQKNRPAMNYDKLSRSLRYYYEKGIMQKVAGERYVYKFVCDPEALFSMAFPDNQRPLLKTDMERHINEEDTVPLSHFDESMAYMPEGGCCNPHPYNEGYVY
# Outline: as §1
sequence,measurement,setting,value
CTAGGT,binding signal,FLI1,"1.07 fold enrichment (6-mer frequency, TF over GST control)"
same,binding signal,ELK1,"1.13 fold enrichment (6-mer frequency, TF over GST control)"
same,binding signal,GABPA,"1.05 fold enrichment (6-mer frequency, TF over GST control)"
same,binding signal,ERG,"1.14 fold enrichment (6-mer frequency, TF over GST control)"
same,binding signal,ELF1,"1.2 fold enrichment (6-mer frequency, TF over GST control)"
same,binding signal,EHF,"1.09 fold enrichment (6-mer frequency, TF over GST control)"
same,binding signal,SPI1,"1.05 fold enrichment (6-mer frequency, TF over GST control)"
same,binding signal,SPIB,"1.13 fold enrichment (6-mer frequency, TF over GST control)"
same,binding signal,ELK3,"1.13 fold enrichment (6-mer frequency, TF over GST control)"
same,binding signal,FEV,"1.07 fold enrichment (6-mer frequency, TF over GST control)"
same,binding signal,ETV5,"1.18 fold enrichment (6-mer frequency, TF over GST control)"
same,binding signal,HSF1,"1.19 fold enrichment (6-mer frequency, TF over GST control)"
same,binding signal,SPIC,"1.26 fold enrichment (6-mer frequency, TF over GST control)"
same,binding signal,ELF4,"1.12 fold enrichment (6-mer frequency, TF over GST control)"
same,binding signal,ELK4,"1.18 fold enrichment (6-mer frequency, TF over GST control)"
same,binding signal,ETV2,"1.07 fold enrichment (6-mer frequency, TF over GST control)"
same,binding signal,ELF3,"1.18 fold enrichment (6-mer frequency, TF over GST control)"
same,binding signal,CRX,"1.05 fold enrichment (6-mer frequency, TF over GST control)"
same,binding signal,ETV1,"1.1 fold enrichment (6-mer frequency, TF over GST control)"
